Screening data from PubChem BioAssay.
This excerpt belongs to a sample that is enriched for hits.
CBX7 inh: inhibitors of human CBX7 binding to H3K27me3 peptide. AlphaScreen His6-CBX7 / biotin-H3K27me3 peptide binding; hits give low values. normalised signal (fraction of DMSO) (no concentration beside the values). hit rate 1.1% among 66,000; in the data active = normalised signal below about 0.5
Target sequence (O95931 whole entry, looked up): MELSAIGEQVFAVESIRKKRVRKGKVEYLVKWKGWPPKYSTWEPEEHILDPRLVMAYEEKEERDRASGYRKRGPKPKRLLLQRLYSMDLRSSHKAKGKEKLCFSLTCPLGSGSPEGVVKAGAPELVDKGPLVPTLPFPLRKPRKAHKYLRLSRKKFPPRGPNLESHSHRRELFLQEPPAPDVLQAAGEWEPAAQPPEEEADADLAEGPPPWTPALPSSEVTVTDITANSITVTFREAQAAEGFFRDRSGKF
Starred values were filed as active, the others as inactive; ! = not active in a repeat.

SMILES	CBX7 inh
CCCCN(C)S(=O)(=O)c1ccc(C(=O)Nc2ccc(-c3nc4ccccc4[nH]3)cc2)cc1	0.94
Cc1oc(-c2ccc(Cl)cc2)nc1CSCC(=O)NC1CC1	1.1
Cc1ccc(-c2csc(Nc3ccccc3Cl)n2)cc1	1
COc1ccc(Nc2nc(-c3sc(N)nc3C)cs2)cc1	0.31*
CCCC(=O)NC(c1ccc(OC)cc1)c1cc(Cl)c2cccnc2c1O (stereo unspecified)	0.78
CCOC(=O)c1cnc2ccc(OCC)cc2c1Nc1ccc(CC)cc1	1.1
COC(CNC(=O)c1ccc2c(c1)N(Cc1ccccc1Cl)C(=O)c1ccccc1S2)OC	0.93
CCCCSCCCNC(=O)c1cc(Nc2cc(OC)ccc2OC)nc2ccccc12	1
COc1ccc(-n2nc(C(=O)N3CCN(c4ccccc4)CC3)c3ccccc3c2=O)c(OC)c1	0.93
COc1ccc(N2CCN(C(c3cccs3)C(C)NS(=O)(=O)c3ccc(C)cc3)CC2)cc1 (stereo unspecified)	0.52
COc1ccc(Cl)cc1Nc1nc(Cc2ccccc2)nc2sc(C)c(C)c12	1.1
COCc1nnc(NC(=O)c2ccc(S(=O)(=O)N(CC(C)C)CC(C)C)cc2)o1	0.081*
CCc1ccc(NC(=O)CSc2nnc(Cc3cccn3C)n2-c2ccc(C)cc2)cc1	0.78
COc1ccc(Cl)cc1Nc1nc(-c2sc(C)nc2C)cs1	0.99
COc1ccc(N2CCN(CC(O)COc3ccc(Cl)cc3C)CC2)cc1 (stereo unspecified)	0.98
COc1ccc(C2Sc3ccccc3NC3=C2C(=O)c2ccccc23)cc1OC (stereo unspecified)	0.4*
COc1cccc(CNC(=O)CCc2cn(Cc3ccc(C)cc3)c3ccccc23)c1	0.88
COc1ccccc1CNc1ccc2c(c1)ncn2C(C)(C)C	0.66
Cc1ccc(C)c(NC(=O)Cn2cc(S(=O)(=O)c3ccc(Cl)cc3)c(=O)c3cc(C)ccc32)c1	1
CCc1ccc(Nc2cc(C(=O)NCc3ccccn3)c3ccccc3n2)cc1	1
O=C(NCc1ccccc1)c1cc(-c2ccc(Cl)cc2)on1	1
Cc1ccc(C)c2[nH]c(=O)c(CCNC(=O)c3cccc4ccccc34)cc12	1.2
Brc1cccc(-c2nc3ccccn3c2Nc2ccc3c(c2)OCCO3)c1	0.44*
Brc1ccc(-c2cnc3ccccc3n2)cc1	1.1
CCOc1cc2c(cc1OCC)C(c1ccc(OC)c(OC)c1)CC(=O)N2 (stereo unspecified)	1
SMILES	CBX7 inh
CCCc1cc(-c2[nH]ncc2-c2ccc3c(c2)OCCCO3)c(O)cc1OC	0.47*
COc1cc(Cl)c(S(=O)(=O)NCCc2c(C)[nH]c3ccc(C)cc23)cc1Cl	0.6
Cc1cccc2nc(-c3ccccn3)c(Nc3ccc4c(c3)OCO4)n12	0*
Cc1c(C(=O)NCCC(C)C)oc2ccc(S(=O)(=O)N3CCC4(CC3)OCCO4)cc12	1.2
O=C(C1CCC1)N1CCc2cc(S(=O)(=O)N3CCN(c4cccc(Cl)c4)CC3)ccc21	0.99
CCN1CCCc2cc(CN(CCN3CCOCC3)C(=O)Nc3ccc(Cl)cc3)ccc21	0.63
C=CCc1cc(C)ccc1OCC(O)CN1CCCCC1 (stereo unspecified)	1
O=C(Nc1nc(C23CC4CC(CC(C4)C2)C3)cs1)c1ccccc1	1.3
COc1ccc(C2CC(=O)N(CC(=O)NC3CCCCC3)c3ccccc3S2)cc1OC (stereo unspecified)	0.97
CC1CCN(c2oc(COc3ccc(Cl)cc3)nc2C#N)CC1	0.36*
Cc1cccc(C)c1Nc1c(-c2ccccn2)nc2ccc(Br)cn12	0.44*
O=C(Nc1cccc(F)c1)c1cccnc1Nc1ccc(F)cc1	0.67
COc1ccc(N2CCN(c3oc(COc4ccc(F)cc4)nc3C#N)CC2)cc1	0.55
COc1ccc(-c2nnc(Nc3ccc(Cl)cc3)c3ccccc23)cc1	0.97
COc1ccc(-c2[nH]ncc2-c2ccc(Br)cc2)c(O)c1	0.6
COc1ccc2oc(C(=O)c3ccccc3)c(NC(=O)CSc3ccccn3)c2c1	1.1
COc1ccc2c(c1)CCc1c(C(=O)N3CCN(c4ccccc4OC)CC3)noc1-2	0.97
Cc1cccc(NC2=NS(=O)(=O)c3cc([N+](=O)[O-])ccc32)c1	1.1
O=C(NCc1ccccc1Cl)C(=O)Nc1cccc(C(F)(F)F)c1	1
Cc1cccn2c(Nc3ccc4c(c3)OCCO4)c(-c3ccsc3)nc12	0.93
COc1ccc(CC(=O)NCCc2cc3cc(C)c(C)cc3[nH]c2=O)cc1	1.1
Cc1ccccc1OCC(=O)NCCc1nc2ccccc2[nH]1	1
Cc1ccc(OCc2nc(C#N)c(N3CC(C)CC(C)C3)o2)cc1 (stereo unspecified)	0.53
COc1ccc(-c2nc(-c3ccccc3)c(-c3ccc(F)cc3)[nH]2)cc1OC	0.38*
Clc1ccc(Nc2nc(-c3ccncc3)cs2)cc1	1
SMILES	CBX7 inh
CCOc1ccccc1NC(=O)c1c(NCc2cccs2)sc2c1CCCC2	0.96
Clc1ccc(-c2csc(Nc3ccc(Br)cc3)n2)cc1Cl	0.46*!
COc1ccc(-c2nc3sccn3c2Nc2ccc3c(c2)OCO3)cc1	0.47*
COc1ccc(OC)c(NC(=O)CCc2nc(-c3ccccc3F)no2)c1	1
CCOC(=O)c1[nH]cnc1C(=O)Nc1ccccn1	0.19*
Nc1ccc(-c2ccc(-c3cnc4ccccc4n3)cc2)cc1	0.15*
Cc1ccccc1-c1nc(CS(=O)(=O)CC(=O)N2CCCCC2)c(C)o1	0.99
COc1ccc(CCNc2nc(C)nc3sc(C)c(C)c23)cc1OC	1
Cc1ccc(N2C(=O)CC(NCCc3ccc(Cl)cc3)C2=O)cc1 (stereo unspecified)	1.1
CC(C)c1ccc(CNc2ccc3c(c2)ncn3C(C)(C)C)cc1	0.29*
Nc1nonc1-n1nnc(C(=O)O)c1CSc1nc2ccccc2o1	0.018*
CC1CCN(S(=O)(=O)c2ccc3c(c2)N(CC(=O)NC(C)CCc2ccccc2)C(=O)CO3)CC1 (stereo unspecified)	0.97
COc1ccc(OC)c(Nc2nc(-c3sc(NC(C)=O)nc3C)cs2)c1	0.65
COc1ccccc1OCc1nc(C#N)c(N(C)C)o1	0.95
Cc1nnc(NC(=O)CSc2nnc(CNC(=O)COc3ccc(Cl)cc3)o2)s1	0.85
CCCCCn1c(=O)[nH]c2cc(C(=O)NCc3ccc(Cl)cc3)ccc2c1=O	1
CC(C)c1ccc2oc(-c3ccc(NC(=O)c4ccc(Cl)cc4)cc3)nc2c1	0.97
Cc1nc2cc(NC(=O)c3ccc(Br)cc3)ccc2n1-c1ccccc1	0.96
CCCC(=O)NC(c1ccc(C(C)C)cc1)c1cc(Cl)c2cccnc2c1O (stereo unspecified)	0.82
O=c1[nH]c2ccc(S(=O)(=O)Nc3ccc(F)cc3)cc2[nH]1	1
CCCN1Cc2cccc(C(=O)Nc3cccc(Cl)c3C)c2C1=O	1.1
CCOC(=O)c1cnc2ccc(OCC)cc2c1N1CCCCCC1	1.1
COc1ccc(NC(=O)c2ccc3c(c2)C(=O)N(c2cc(C)on2)C3=O)cc1Cl	1
CCOc1ccc(-n2c(-c3ccc(OC)cc3)cc3c2CC(C)(C)CC3=O)cc1	0.4*
CCC(C)NC(=O)C1c2ccccc2C(=O)N1Cc1ccc(OC)cc1 (stereo unspecified)	1.1
CCCCNC(=O)c1ccc2nc(-c3ccco3)c(-c3ccco3)nc2c1	0.75
COc1ccccc1-c1c(C)nn2c(NCc3cccnc3)cc(C)nc12	1.1
